From the supplement of paper PMC10105736 come the findings set out here.

Test in all cases: MAPPIT interaction score (arbitrary units); higher = stronger binary interaction signal, active = hit call of the paper
One assay addresses CG12343. Particulars: MAPPIT configuration: N-N; pair source set: DPIM;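 active = MAPPIT score above the 99th percentile of random reference set scores in the same batch; inactive = at or below it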.
The target of a further assay is CG12567. The settings on record: pair source set: RRS.
For a further assay, the target named is CG14664. The settings on record: pair source set: RRS.
Another assay concerns the target DIP1. The settings on record: MAPPIT configuration: N-N; pair source set: screen_2.
A further assay deals with GstZ2. Particulars: pair source set: RRS.
The target in a further assay is CG12607. The settings on record: MAPPIT configuration: N-N; pair source set: Curagen_high_conf.
In the next assay the target is CG17612. The settings on record: MAPPIT configuration: N-C; pair source set: screen_4.
For a further assay, the target named is CG30195. Particulars: MAPPIT configuration: N-N; pair source set: DPIM.
For the next assay, the target named is Cp190. Particulars: MAPPIT configuration: N-C; pair source set: Lit-BM-16.
The target of the next assay is Cpr72Ea. Particulars: MAPPIT configuration: N-N; pair source set: Lit-BS-16.
A further assay concerns the target Trl. Particulars: MAPPIT configuration: N-N; pair source set: Finley_Y2H.
The next assay has as its target Ubc6.
The next assay has as its target Zasp52. Particulars: MAPPIT configuration: N-N.
For a further assay, the target named is fl(2)d. The settings on record: MAPPIT configuration: N-N; pair source set: screen_2.
Another assay has as its target su(Hw). The settings on record: pair source set: Lit-BM-16.
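Note: HEK293T cells with Epo stimulation, STAT-responsive firefly luciferase reporter, fold induction versus unstimulated cells divided by the larger fold induction of two negative controls lacking either bait or prey.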

B1: CG8745 (protein)
chain: MPFAHEQLNLVASEQLSKTETIKLRNQHIGQACQLFYRSDPLKIVRGQGQYMFDEEGTRYLDCINNVAHVGHCHPEVVRAGALQMATISTNNRFLHDELVQCARTLTSKMPEPLSVCFFVNSGSEANDLALRLARNFTKRQDVITLDHAYHGHLQSVMEVSPYKFNQPGGEAKPDYVHVAPCPDVYGGKFTDKMYPDADMGALYAQPIEEICQKQLAKGQGVAAFIAESLQSCGGQILPPAGYFQAVYDAVRSAGGVCIADEVQVGFGRVGSHYWAFETQNVIPDIVCVAKPMGNGHPVGAVVTTPEIAQAFHATGVAYFNTYGGNPVSCAIANAVMRVIEEEGLQQKALVLGDYLLEECNRLKQEFECIGDVRGAGLFVGIELVQDRKERIPDKKAAHWVVNRMKQLHRVLVSSDGPNDNVIKLKPPMCFNRENADEFLLGFRECLTAVMQERLASATSAAMAATSGVIATATETLANKTKLFERQDRLIKSV
Regarding B1, in the assay with CG12343, the MAPPIT interaction score is 0.219 (inactive).

B2: Adar (protein)
chain: MKFDSRVMLNSANNNSPQHPVSAPSDINMNGYNRKLPQKRGYEMPKYSDPKKKMCKERIPQPKNTVAMLNELRHGLIYKLESQTGPVHAPLFTISVEVDGQKYLGQGRSKKVARIEAAATALRSFIQFKDGAVLSPLKPAGNLDFTSDEHLENGIENLSSSKMFEIIQTMLTEKLSNPTSLEQPTFCMSQNVSKSAITVDGQKKVPDKGPVMLLYELFNDVNFECINIDGAQNNCRFKMTVTINEKKFDGTGPSKKTAKNAAAKAALASLCNISYSPMVVPQKNVPLPIDDKSSSMELPQIHADTIGRLVLEKFMEVIKGQEAYSRRKVLAGIVMTENMNFCEAKVISVSTGTKCVSGEHMSVNGAVLNDSHAEIVSRRCLLKYLYAQLDLQCNQATAYQSIFVRNTDGQYPYKLKSGVHFHLYINTAPCGDARIFSPHENDTGVDKHPNRKARGQLRTKIESGEGTIPVKSSDGIQTWDGVLQGQRLLTMSCSDKIARWNIVGIQGSLLSSIIEPVYLHSIVLGSLLHPEHMYRAVCGRIEKSIQGLPPPYHLNKPRLALVTSAEPRNQAKAPNFGINWTIGDTELEVVNSLTGRTIGGQVSRITKQAFFVKYGFLMANLPGILVRKVTTDYGQTKANVKDYQIAKLELFSAFKREDLGSWLKKPIEQDEFGLAE
For the molecule B2, the MAPPIT interaction score with CG12567 (MAPPIT configuration: N-C) was 0.742 (inactive); in the assay with CG12567 (MAPPIT configuration: N-N), 1.87 (inactive); with CG14664 (MAPPIT configuration: N-C), -0.248 (inactive); with CG14664 (MAPPIT configuration: N-N), 0.297 (inactive); in the assay with DIP1, -0.0973 (inactive); with GstZ2 (MAPPIT configuration: N-C) it was 0.124 (inactive). In addition, the MAPPIT interaction score with GstZ2 (MAPPIT configuration: N-N) is -0.194 (inactive).

B3: mod(mdg4) (protein)
chain: MADDEQFSLCWNNFNTNLSAGFHESLCRGDLVDVSLAAEGQIVKAHRLVLSVCSPFFRKMFTQMPSNTHAIVFLNNVSHSALKDLIQFMYCGEVNVKQDALPAFISTAESLQIKGLTDNDPAPQPPQESSPPPAAPHVQQQQIPAQRVQRQQPRASARYKIETVDDGLGDEKQSTTQIVIQTTAAPQATIVQQQQPQQAAQQIQSQQLQTGTTTTATLVSTNKRSAQRSSLTPASSSAGVKRSKTSTSANVMDPLDSTTETGATTTAQLVPQQITVQTSVVSAAEAKLHQQSPQQVRQEEAEYIDLPMELPTKSEPDYSEDHGDAAGDAEGTYVEDDTYGDMRYDDSYFTENEDAGNQTAANTSGGGVTATTSKAVVKQQSQNYSESSFVDTSGDQGNTEAQAATSASATKIPPRKRGRPKTKVEDQTPKPKLLEKLQAATLNEEASEPAVYASTTKGGVKLIFNGHLFKFSFRKADYSVFQCCYREHGEECKVRVVCDQKRVFPYEGEHVHFMQASDKSCLPSQFMPGESGVISSLSPSKELLMKNTTKLEEADDKEDEDFEEFEIQEIDEIELDEPEKTPAKEEEVDPNDFREKIKRRLQKALQNKKK
Take B3: the MAPPIT interaction score is 0.232 (inactive) in the assay with CG12607; 4.86 (active) with CG17612; 2.59 (active) with CG30195; 1.09 (inactive) in the assay with Cp190; -2.84 (inactive) with Cpr72Ea; -0.456 (inactive) with Trl. The MAPPIT interaction score is 3.96 (active) with Ubc6 (MAPPIT configuration: N-C, pair source set: screen_3); 5.53 (active) with Ubc6 (MAPPIT configuration: N-N, pair source set: screen_2); 0.192 (inactive) with Zasp52 (pair source set: Curagen_low_conf); -0.533 (inactive) with Zasp52 (pair source set: Lit-BS-16); -0.311 (inactive) with fl(2)d; 0.885 (inactive) in the assay with su(Hw) (MAPPIT configuration: N-C). Moreover, the MAPPIT interaction score with su(Hw) (MAPPIT configuration: N-N) was 0.105 (inactive).
